The term remaining activity denotes the signal under treatment as a percentage of the control signal.

Values without a mark were called inactive. How the calls were made is not given here.

The test system of this test is Aerobactin synthetase IucA (Klebsiella pneumoniae, hypervirulent). Put plainly: IucA enzyme inhibition, biochemical, LOPAC library, absorbance readout (AID 1346212).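 Further: 100% = no compound wells and 0% = no enzyme wells.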 As to conditions: IucA enzyme assay, absorbance (OD) readout; hits give low values;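 tested at 8 µM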.
In the case of `Cc1ccc(O)c(N=Nc2ccccc2)n1`, the remaining activity was 82.6%.

As to `NC(=NCc1ccc(Cl)c(Cl)c1)NC(=O)c1nc(Cl)c(N)nc1N`, the remaining activity was 105%.

Consider `COc1ccc(NC=O)c(C(=O)CCNC(C)=O)c1`, for which the remaining activity was 95%.

Turning to `CN(CCOc1ccc(C[C@H](Nc2ccccc2C(=O)c2ccccc2)C(=O)O)cc1)c1ccccn1`, the remaining activity was 117%.

With `NC/C=C\C(=O)O`, the remaining activity is 124%.

In the case of `CN=c1nc(-c2ccccc2)n(-c2ccccc2)s1`, the remaining activity is 109%.

Turning to `COc1ccccc1N1CCN(CCCCNC(=O)c2ccc3ccccc3c2)CC1`, the remaining activity is 118%.

As for `O=C(O)CCC(C(=O)O)N1C(=O)c2ccccc2C1=O` (stereo unspecified), the remaining activity was 121%.

For `CSc1nc(N)c2ncn([C@@H]3O[C@H](COP(=O)(O)OP(=O)(O)OP(=O)(O)O)[C@H](O)C3O)c2n1` (stereo partly specified), the remaining activity was 109%.

As to `Cn1ccc2cc3c(cc21)CCN3C(=O)Nc1cccnc1`, the remaining activity was 102%.

Regarding `C#C[C@]1(O)CC[C@H]2[C@@H]3CCC4=Cc5nc6nc7ccccc7n6cc5C[C@]4(C)[C@H]3CC[C@@]21C`, the remaining activity was 123%.

For `CCCC(=O)NCCc1c2n(c3ccc(OC)cc13)Cc1ccccc1-2`, the remaining activity was 89.8%.

As to `O=C(O)C1=CCCN(CCON=C(c2ccccc2)c2ccccc2)C1`, the remaining activity was 104%.

Consider `O=C(CCCN1CCC(O)(c2cccc(C(F)(F)F)c2)CC1)c1ccc(F)cc1`, for which the remaining activity is 101%.

For `CN1CCc2ccccc2Cc2[nH]c3ccccc3c2CC1`, the remaining activity is 107%.

For `CCCCCCCCCCCCCCCC(=O)NCC(COP(=O)([O-])OCC[N+](C)(C)C)OCC` (stereo unspecified), the remaining activity was 74.4%.
